HPGD block = inhibitors of human 15-hydroxyprostaglandin dehydrogenase (HPGD); P15428; Potency, µM, for the others: top-dose activity change, negative = inhibition, hits mostly inhibitors; 150,000 tested, 4.3% active; AID 894; purified HPGD, NADH fluorescence kinetic, PGE2 substrate; also: potency is read from the fitted curve at half-maximal effect
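20 nM HPGD preincubated 15 min at room temperature with compound in 50 mM Tris-HCl pH 8, 0.01% Tween 20. Started with 1 mM NAD+ and 30 uM prostaglandin E2; NADH fluorescence (360/450 nm) read 5 times over 30-s intervals, last minus first.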
IMPase Li cell = membrane-permeable IMPase blocker, potentiated with lithium. CHO-M1 cells, IP1 TR-FRET (IP-One), carbachol + lithium. Potency, µM (titrated, usually from 59.4 µM), inactives show at the highest dose activity, negative = IMPase inhibition, usual class: inhibitors. 210,000 tested, 0.35% active. AID 1457; active = well fitted inhibition curve with a large enough effect; inconclusive = small, poorly fitted or top-dose-only effect; inactive = no such curve, though single readings can be large or run the other way;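 also: IP1 builds up when IMPase is blocked and the TR-FRET signal falls; potency is read from the fitted curve at half-maximal effect; plate controls were basal vehicle for no effect and high inhibitor control for full effect; nearly all actives have a fitted effect of over 50% in size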
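Concentration–response in CHO-M1 cells, lithium-potentiated; 30 min at 37C. IP1 detected by competitive TR-FRET after 10 min lysis at RT. Hill-fitted AC50.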
PNC assembly inh = perinucleolar compartment assembly inhibition. activity change (PNC), negative = inhibition, % at 10 µM. 140,000 tested, 3.1% active. PC3M PTB-GFP, PNC prevalence imaging, 16 h; hits give low values;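 active = readout at or below -70, meaning at least 70% loss of cells showing the perinucleolar compartment, a nuclear body marking cancer cells; inconclusive = readout between -30 and a set limit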;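 also: plate controls were DMSO wells for no effect and camptothecin positive control wells for full effect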
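Compounds are pinned in duplicate onto adhered PC3M cells stably expressing GFP-tagged PTB and incubated 16 h at 37 C. Cells are then fixed, nuclei stained with Hoechst, and PNC-positive cells counted.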
IMPase cell inh = membrane-permeable compound that blocks inositol monophosphatase | P97697 | CHO-M1 cells, IP1 accumulation, HTRF TR-FRET ratio | inhibition (IP1 accumulation), % at 46.1 µM | 120,000 tested, under 10 active; active = well fitted curve in the direction sought with a large enough effect in the signal ratio, not every such curve was filed as active; inconclusive = small, poorly fitted or top-dose-only effect, or a change in a side signal; inactive = no such curve, though single readings can be large or run the other way; the % refers to the signal ratio;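 also: cells stimulated with carbachol in lithium chloride buffer; plate controls were DMSO basal wells for no effect and reference inhibitor wells for full effect; higher means more IMPase inhibition seen as more IP1 and lower FRET ratio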
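The IP-One HTRF competitive assay in carbachol-stimulated CHO-M1 cells quantifies cellular IP1. Compounds spanned up to 46 uM final, and activity is expressed as AC50 from concentration-response fits of the ratio and donor data.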
ALDH1A1 block = blocks purified human ALDH1A1 activity; P00352; Purified ALDH1A1, NADH fluorescence, propionaldehyde substrate; Potency, µM (titrated, usually from 75.3 µM), inactives show at the top dose activity, negative = inhibition, actives largely listed as inhibitors; 220,000 tested, 7.3% active;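 also: potency is read from the fitted curve at half-maximal effect; plate controls were no enzyme wells and a reference inhibitor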
Target sequence (P00352 whole entry, looked up): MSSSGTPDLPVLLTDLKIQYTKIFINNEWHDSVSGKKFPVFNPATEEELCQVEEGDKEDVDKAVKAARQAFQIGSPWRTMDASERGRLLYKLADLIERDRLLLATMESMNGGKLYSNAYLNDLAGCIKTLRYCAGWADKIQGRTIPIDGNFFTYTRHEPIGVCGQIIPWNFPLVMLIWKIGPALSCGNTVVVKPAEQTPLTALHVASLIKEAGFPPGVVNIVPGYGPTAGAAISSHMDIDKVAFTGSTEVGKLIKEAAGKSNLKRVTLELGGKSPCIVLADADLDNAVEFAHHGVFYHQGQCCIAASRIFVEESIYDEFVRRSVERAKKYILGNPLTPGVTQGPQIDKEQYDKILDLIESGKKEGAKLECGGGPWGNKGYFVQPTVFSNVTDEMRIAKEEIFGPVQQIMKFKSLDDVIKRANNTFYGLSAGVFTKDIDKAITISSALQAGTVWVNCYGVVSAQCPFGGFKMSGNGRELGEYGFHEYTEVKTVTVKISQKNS
Numbers without * were called inactive; [ ] = dose if it differs, or a comment. Sampled rows, rich in hits. Any-hit rate of the full collection: about 11%. Unless noted, calls follow the shape of the dose curve; as a rule, active = well fitted inhibition curve with a large enough effect (not every such curve was filed as active); inconclusive = small, poorly fitted or top-dose-only effect, or another doubt; inactive = no such curve, though single readings can be large or run the other way. Unless noted, % is scaled to controls: 0 for no effect and ±100 for the full control effect.

How did S=c1[nH]nc(-c2ccc3ncccc3c2)n1-c1ccc2c(c1)OCCO2 do in these assays?
IMPase Li cell: 21%; ALDH1A1 block: -5%

How did CC(O)COC(C)(C)C (configuration not stated) do in these assays?
HPGD block: -8%; IMPase Li cell: 5%; ALDH1A1 block: -14%

What do the screens show for `NNc1ccc(Cl)nn1`?
ALDH1A1 block: 18µM*

How did CCOC(=O)N1CCC(NC(=O)CCC(=O)N2CCOc3ccc(C)cc32)CC1 do in these assays?
PNC assembly inh: inconclusive; IMPase cell inh: 3; ALDH1A1 block: inconclusive

How did NC(Cc1ccccc1)(C(=O)O)C(=O)O do in these assays?
HPGD block: -3%; IMPase Li cell: -2%; ALDH1A1 block: 12%[13.5 µM]

What do the screens show for `COc1nc(N/N=C/c2cc3c(cc2Br)OCO3)nc(N2CCOCC2)n1`?
PNC assembly inh: -22; IMPase cell inh: 0; ALDH1A1 block: 7.9µM*

What do the screens show for `CNC1CCC(c2ccc(Cl)c(Cl)c2)c2ccccc21` (configuration not stated)?
HPGD block: 1%; ALDH1A1 block: -6%

Results for Clc1cc2c(c(Cn3cnc4ccccc43)c1)OCOC2 ?
HPGD block: -9%; IMPase Li cell: 6%; PNC assembly inh: -100*; IMPase cell inh: -9; ALDH1A1 block: -1%

How did COC(=O)c1cccc(-n2c(C)cc(C=O)c2C)c1C do in these assays?
HPGD block: -11%; IMPase Li cell: 8%; PNC assembly inh: 5; ALDH1A1 block: 0.63µM*

Results for COc1ccc(OC)c(Nc2ccc(Nc3cc(OC)ccc3OC)nn2)c1 ?
HPGD block: -5%; IMPase Li cell: 11%; PNC assembly inh: 23; IMPase cell inh: 6; ALDH1A1 block: -5%

What do the screens show for `COc1ccccc1-c1nc(NCc2ccccc2)c2ccccc2n1`?
HPGD block: -17%; IMPase Li cell: -17%; ALDH1A1 block: 30%

Results for CC(OC(=O)C1=Cc2ccccc2OC1)C(=O)NC1CCCC1 (configuration not stated) ?
HPGD block: -23%; IMPase Li cell: 46%[38.3 µM]; PNC assembly inh: -90*; IMPase cell inh: 0[1.84 µM]; ALDH1A1 block: 17%

What do the screens show for `CCCc1[nH]nc2c1C(c1ccncc1)C(C#N)=C(N)O2` (configuration not stated)?
HPGD block: -23%; IMPase Li cell: -8%[38.3 µM]; PNC assembly inh: -14; IMPase cell inh: 4; ALDH1A1 block: 14µM*

How did Cc1ccc(NC(=O)CN2CCN(S(=O)(=O)c3cccs3)CC2)cc1S(=O)(=O)N(C)C do in these assays?
IMPase Li cell: 9%; ALDH1A1 block: inconclusive

How did O=C(CC(c1ccccc1)c1cc(Br)ccc1O)NCCN1CCOCC1 (configuration not stated) do in these assays?
HPGD block: 14µM*; IMPase Li cell: 39%[38.3 µM]; PNC assembly inh: -13; IMPase cell inh: 5; ALDH1A1 block: -64%

How did COc1ccc(-c2cc(=O)oc3cc(OCC(=O)c4cccc([N+](=O)[O-])c4)ccc23)cc1 do in these assays?
HPGD block: 2.8µM*; IMPase Li cell: -2%; PNC assembly inh: inconclusive; ALDH1A1 block: -1%

Results for CCCc1nc2ccccc2n2c(-c3ccc(C)cc3)c3c(=O)n(C)c(=O)n(C)c3c12 ?
IMPase cell inh: 4
